The source of these data is PubChem BioAssay (Tox21).

Where “and” joins values, the source holds several entries; their conditions need not be identical. Equal entries are not always repeated. Inconclusive results are not listed. Calls of active or inactive are those of the source. Unless noted, calls follow the shape of the dose curve; as a rule, active = well fitted curve in the direction sought with a large enough effect in the repeat runs; inconclusive = weak or mixed curves; inactive = no such curve, though single readings can be large; an effect the other way counts as inactive or inconclusive.

Test [1] is described as follows: qHTS assay to identify small molecule antagonists of the retinoid acid receptor (RAR) signaling pathway - cell viability counter screen (AID 1159551). Also: nearly all actives have a fitted effect of over 35% in size. Also: potency is read from the fitted curve at half-maximal effect. A digest of the protocol: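 C3RL4 cells were seeded overnight at 37 C, then treated with compounds plus 1 uM (final) retinol for 6 h at 37 C. Viability was read as ATP by CellTiter-Glo luminescence after 30 min at room temperature.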
On the technique in general: In qHTS, concentration-response curves come from the screen itself.

Test [2] is described as follows: qHTS assay to identify small molecule antagonists of the retinoic acid receptor (RAR) signaling pathway (AID 1159552; also: nearly all actives have a fitted effect of over 50% in size; also: potency is read from the fitted curve at half-maximal effect). A digest of the protocol: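 Retinol at 1 uM final stimulated RARE-luciferase expression in C3RL4 cells exposed to test compounds for 6 hr at 37 C. Reduced luminescence, read 30 min after detection reagent, indicated pathway antagonism.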
Test [3] is described as follows: qHTS assay to identify small molecule antagonists of the estrogen related receptor (ERR) signaling pathway from Tox21 library - cell viability counter screen (AID 1224834). Also: nearly all actives have a fitted effect of over 30% in size. Also: potency is read from the fitted curve at half-maximal effect. A digest of the protocol:
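ERR reporter cells were plated 6 h before compound addition, then exposed to test compounds in DMSO for 17.5 h at 37 C. Viability was read as CellTiter-Fluor fluorescence after a 30-minute incubation at 37 C.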

For test [4], the target named is Luciferin 4-monooxygenase (Photinus pyralis) (UniProt P08659). The test can be described thus: qHTS assay to identify small molecule inhibitors of firefly luciferase (AID 1224835). Also: nearly all actives have a fitted effect of over 25% in size. Also: potency is read from the fitted curve at half-maximal effect. A digest of the protocol:
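Inhibition of purified Photinus luciferase is measured by luminescence. Substrate levels (D-luciferin, ATP) sit at their KM values. Each compound is tested in a concentration series.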

Test [5] in a line: qHTS assay to identify small molecule agonists of the constitutive androstane receptor (CAR) signaling pathway - cell viability counter screen (AID 1224836). Also: nearly all actives have a fitted effect of over 45% in size. Also: potency is read from the fitted curve at half-maximal effect. A digest of the protocol: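 Cells were seeded and incubated 4 hrs. Compounds were added across 15 concentrations together with PK11195 at 0.75 uM final. Plates were incubated 23 hrs at 37 C. CellTiter-Fluor was added and fluorescence measured.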

Test [6] in a line: qHTS assay to identify small molecule antagonists of the constitutive androstane receptor (CAR) signaling pathway - cell viability counter screen (AID 1224837). Also: nearly all actives have a fitted effect of over 45% in size. Also: potency is read from the fitted curve at half-maximal effect. A digest of the protocol: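 HepG2 cells stably expressing hCAR and a CYP2B6-2.2kb reporter were plated and pre-incubated 4 hr at 37 C/5% CO2, then given compounds at 15 concentrations plus 50 nM CITCO (final). After 23 hr, viability was read by CellTiter-Fluor fluorescence.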

Test [7] deals with Nuclear receptor subfamily 1 group I member 3 (Homo sapiens) (UniProt Q14994). The test can be described thus: qHTS assay to identify small molecule antagonists of the constitutive androstane receptor (CAR) signaling pathway (AID 1224838). Also: nearly all actives have a fitted effect of over 40% in size. Also: potency is read from the fitted curve at half-maximal effect. A digest of the protocol:
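HepG2 cells stably co-transfected with hCAR and a CYP2B6-2.2kb luciferase reporter were seeded 4 h before compound addition at 15 concentrations. Cells were stimulated with 50 nM CITCO (final) for 24 h at 37 C; luciferase luminescence was then read.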

Test [8] has the same target. The test can be described thus: qHTS assay to identify small molecule agonists of the constitutive androstane receptor (CAR) signaling pathway (AID 1224839). Also: nearly all actives have a fitted effect of over 15% in size. Also: potency is read from the fitted curve at half-maximal effect. A digest of the protocol: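 Cells were plated and incubated 4 hrs, then dosed with compounds at 15 concentrations. PK11195 was added to 0.75 uM final. After 24 hrs at 37 C, luciferase luminescence was measured.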

The nature of test [9]: qHTS assay to identify small molecule antagonists of the estrogen related receptor signaling pathway with the pleiotropic PPARgamma coactivator (PGC) from Tox21 10K library - cell viability counter screen (AID 1224840; active = well fitted cell-killing curve with a large enough effect in the repeat runs, not every such curve was filed as active; also: nearly all actives have a fitted effect of over 40% in size; also: potency is read from the fitted curve at half-maximal effect). A digest of the protocol: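 PGC/ERR cells were seeded at 2,000 cells/well and left 6 hours at 37 C/5% CO2 before pin-tool addition of compounds in DMSO. After 17.5 hours at 37 C, CellTiter-Fluor was added and fluorescence read 30 minutes later.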

The nature of test [10]: qHTS assay to identify small molecule agonists of the hypoxia (HIF-1) signaling pathway - cell viability counter screen (AID 1224844; calls by dose curve; also: nearly all actives have a fitted effect of over 50% in size; also: potency is read from the fitted curve at half-maximal effect). A digest of the protocol: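 HRE-bla ME-180 cells in medium with 0.5% dialyzed FBS were preincubated 5 hrs at 37C, exposed to compounds for 17 hrs, then viability was read as CellTiter-Glo luminescence after 30 min at room temperature, in the reporter wells.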

A short description of test [11]: qHTS assay to identify small molecule agonists of the retinoic acid receptor (RAR) signaling pathway (AID 1159553). A digest of the protocol:
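C3RL4 cells carrying a RARE luciferase reporter were plated overnight at 37 C, then exposed to compounds in DMSO for 6 hr at 37 C and 5% CO2. Luminescence was read 30 min after luciferase reagent addition at room temperature.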

A short description of test [12]: qHTS assay to identify small molecule agonists of the estrogen related receptor signaling pathway with the pleiotropic PPARgamma coactivator (PGC) from Tox21 10K library (AID 1224842). Also: nearly all actives have a fitted effect of over 15% in size. A digest of the protocol:
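Luminescence from One-Glo (30 min, room temperature) measured after PGC/ERR cells had 18 h at 37 C with pinned compound (23 nL in DMSO). Cells had been seeded at 2,000 per well and pre-incubated 6 h.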

Test [13] addresses Thyrotropin receptor (Homo sapiens) (UniProt P16473). The test can be described thus: qHTS assay to identify small molecule agonists of the thyroid stimulating hormone receptor (TSHR) signaling pathway (AID 1224843; calls by dose curve; also: nearly all actives have a fitted effect of over 45% in size; also: potency is read from the fitted curve at half-maximal effect). A digest of the protocol: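 Screening of the Tox21 10K collection used HEK293 cells engineered with TSHR at 800 cells per well. After a 30-min room-temperature compound exposure, HTRF cAMP reagents were added and fluorescence recorded 1 h later.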

A short description of test [14]: qHTS assay to identify small molecule antagonists of the estrogen related receptor signaling pathway with the pleiotropic PPARgamma coactivator (PGC) from Tox21 10K library (AID 1224841; call rule not given here; also: actives are mostly falling curves and most rising ones were filed inactive; nearly all actives have a fitted effect of over 50% in size; also: potency is read from the fitted curve at half-maximal effect). A digest of the protocol:
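PGC/ERR reporter cells were seeded at 2,000 cells/well and held 6 hours at 37 C/5% CO2 before pin-tool addition of compounds in DMSO. After 18 hours at 37 C, One-Glo was added and luminescence read after 30 minutes at room temperature.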

Nuclear receptor subfamily 1 group I member 3 (Homo sapiens), sequence (Q14994 whole entry, looked up): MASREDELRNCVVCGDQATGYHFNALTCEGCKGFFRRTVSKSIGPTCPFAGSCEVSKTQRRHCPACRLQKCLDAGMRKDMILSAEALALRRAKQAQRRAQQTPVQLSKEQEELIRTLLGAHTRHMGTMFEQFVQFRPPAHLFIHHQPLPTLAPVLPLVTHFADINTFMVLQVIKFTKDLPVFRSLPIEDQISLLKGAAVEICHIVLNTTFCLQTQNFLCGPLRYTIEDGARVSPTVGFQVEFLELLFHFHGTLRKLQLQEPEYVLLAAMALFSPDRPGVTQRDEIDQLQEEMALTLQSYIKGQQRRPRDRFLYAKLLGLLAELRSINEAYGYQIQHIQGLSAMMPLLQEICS
Luciferin 4-monooxygenase (Photinus pyralis), sequence (P08659 whole entry, looked up): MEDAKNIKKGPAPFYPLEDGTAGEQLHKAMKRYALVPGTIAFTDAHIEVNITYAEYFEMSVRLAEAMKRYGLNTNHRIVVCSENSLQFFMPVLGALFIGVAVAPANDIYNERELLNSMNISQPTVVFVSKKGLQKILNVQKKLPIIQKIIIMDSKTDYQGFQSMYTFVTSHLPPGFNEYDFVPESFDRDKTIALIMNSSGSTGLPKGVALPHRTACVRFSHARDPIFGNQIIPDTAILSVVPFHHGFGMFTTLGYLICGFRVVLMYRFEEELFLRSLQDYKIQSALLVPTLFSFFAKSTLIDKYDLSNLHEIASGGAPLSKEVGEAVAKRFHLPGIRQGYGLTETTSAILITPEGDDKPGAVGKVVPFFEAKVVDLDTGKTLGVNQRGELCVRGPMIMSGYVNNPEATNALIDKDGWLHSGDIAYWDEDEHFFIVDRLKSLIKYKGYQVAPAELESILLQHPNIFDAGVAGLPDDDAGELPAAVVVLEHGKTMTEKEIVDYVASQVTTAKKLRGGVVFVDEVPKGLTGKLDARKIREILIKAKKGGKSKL
Thyrotropin receptor (Homo sapiens), sequence (P16473 whole entry, looked up): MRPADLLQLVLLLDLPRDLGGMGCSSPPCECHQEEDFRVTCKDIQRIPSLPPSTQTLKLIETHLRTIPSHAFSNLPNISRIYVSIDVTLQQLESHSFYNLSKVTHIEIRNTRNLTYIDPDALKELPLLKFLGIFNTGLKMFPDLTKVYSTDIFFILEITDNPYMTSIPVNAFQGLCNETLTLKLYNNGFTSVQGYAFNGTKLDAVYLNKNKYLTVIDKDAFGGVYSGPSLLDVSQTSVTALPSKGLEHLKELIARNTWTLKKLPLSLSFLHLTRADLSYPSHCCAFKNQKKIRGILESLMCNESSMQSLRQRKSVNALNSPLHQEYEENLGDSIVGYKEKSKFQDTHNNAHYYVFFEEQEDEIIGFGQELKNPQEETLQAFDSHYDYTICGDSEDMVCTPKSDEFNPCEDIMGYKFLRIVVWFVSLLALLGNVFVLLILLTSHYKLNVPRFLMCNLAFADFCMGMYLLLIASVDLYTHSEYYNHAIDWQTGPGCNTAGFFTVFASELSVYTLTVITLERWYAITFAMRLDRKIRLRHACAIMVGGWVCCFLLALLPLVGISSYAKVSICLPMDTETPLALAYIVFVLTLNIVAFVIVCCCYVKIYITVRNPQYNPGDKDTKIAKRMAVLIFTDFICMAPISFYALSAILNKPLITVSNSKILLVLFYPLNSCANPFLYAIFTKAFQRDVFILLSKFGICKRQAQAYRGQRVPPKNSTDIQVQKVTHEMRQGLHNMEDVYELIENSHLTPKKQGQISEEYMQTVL

As for `Clc1ccc2cc3ccccc3cc2c1`, the Potency result in [1], in test [2], in test [3], in test [4], in [5] and in [6] was “inactive” throughout. For the same compound, the Potency result in [7], in [9] and in test [10] was “inactive” throughout. The Potency in [8] was 54.4 µM (active).
Take `CC(=O)SC[C@@H](Cc1ccccc1)C(=O)NCC(=O)OCc1ccccc1`: the Potency entry in test [1], in test [2], in test [11], in test [4], in test [5] and in test [6] was “inactive” each time. Also, the Potency entry in test [9] and in test [10] was “inactive” throughout.
Consider `CCc1cc(Cc2cc(CC)cc(C(C)(C)C)c2O)c(O)c(C(C)(C)C)c1`, for which the Potency in test [1] is 68.6 µM (active); in test [2] it was 27.3 µM (active); in test [3] it was 54.5 µM (active); in [5], 61.1 µM (active); in test [6] it was 61.1 µM (active); in [7], 21.7 µM (active). The Potency in test [9] was 43.3 µM (active); in test [10], 11 µM (active). Further, the Potency result in test [4], in [8], in test [12] and in [13] was “inactive” throughout.
Take `C[C@H]1[C@H]2CC[C@H]3[C@@H]4CC=C5C[C@@H](N(C)C)CC[C@]5(C)[C@H]4CC[C@]23CN1C`: the Potency entry in test [1], in test [2], in [11], in test [4], in test [6] and in test [7] was “inactive” in each case. Besides, the Potency entry in test [8], in test [9], in [14], in test [12], in test [13] and in test [10] was “inactive” each time.
Consider `CC(=O)OCC(C)OC(C)=O` (configuration not stated), for which the Potency entry in test [1], in test [2], in [3], in [4], in [5] and in test [6] was “inactive” each time. The Potency result in test [9], in [13] and in [10] was “inactive” in each case.
As to `CCCC(c1cc(C(C)(C)C)c(O)cc1C)c1cc(C(C)(C)C)c(O)cc1C`, the Potency in test [1] is 27.6 µM (active); in [2], 27.6 µM (active); in [3], 19.6 µM (active); in test [5] it was 39 µM (active); in test [6], 31 µM (active); in test [9], 22 µM (active). The Potency in test [13] was 6.19 µM (active); in test [10], 9.89 µM (active). Also, the Potency entry in test [4] and in [8] was “inactive” in each case.
Turning to `CSc1ccc(/C=C2/C(C)=C(CC(=O)O)c3cc(F)ccc32)cc1`, the Potency entry in test [1], in [2], in test [11], in test [5], in test [6] and in test [7] was “inactive” in each case. Besides, the Potency result in test [8], in test [9], in [14], in [12] and in test [13] was “inactive” each time. Further, in [10], the Potency is 10.7 µM (active).
For `Cc1cc(O)c(Cl)c(C)c1Cl`, the Potency entry in test [1], in [2], in test [3], in test [4], in test [5] and in [6] was “inactive” throughout. Moreover, the Potency entry in test [7], in [8], in test [9], in test [14], in test [12] and in test [13] was “inactive” each time. Also, the Potency result in test [10] is “inactive”.
As for `CCOC(=O)O[C@H](C)OC(=O)c1ccc2c(c1)cc(C(=O)NC1CCN(C(C)C)CC1)n2Cc1cc(-c2ccc(Cl)s2)on1`, the Potency in test [1] is 28.6 µM (active); in test [2], 12.8 µM (active); in [3] it was 28.6 µM (active); in test [6], 64.1 µM (active); in test [7] it was 64.1 µM (active); in test [9], 22.7 µM (active). Moreover, the Potency in [10] is 28.9 µM (active). Besides, the Potency entry in test [4] and in test [8] was “inactive” each time.
In the case of `CC[C@H]1O[C@]2(CC[C@@H]1C)C[C@@H]1C[C@@H](C/C=C(\C)C[C@@H](C)/C=C/C=C3\CO[C@@H]4[C@H](O)C(C)=C[C@@H](C(=O)O1)[C@]34O)O2`, the Potency in test [1] is 68 µM (active); in test [2], 42.9 µM (active); in [3], 60.6 µM (active); in [5], 68 µM (active); in test [6], 60.6 µM (active); in test [9] it was 60.6 µM (active). The Potency in [14] was 19.2 µM (active); in test [10] it was 21.7 µM (active). The Potency entry in test [4], in test [8], in test [12] and in test [13] was “inactive” in each case.
As for `O=C1CCCCCN1SSN1CCCCCC1=O`, the Potency entry in test [1], in [3], in [4], in test [5], in test [8] and in [9] was “inactive” in each case. In test [13], the Potency entry is “inactive”. The Potency in [2] is 24.3 µM (active); in [7], 27.3 µM (active); in [10], 43.6 µM (active).
In the case of `O=C1C=CC(=O)N1`, the Potency in [1] is 31.4 µM (active); in test [2], 8.86 µM (active); in test [3] it was 49.8 µM (active); in test [4], 32.6 µM (active); in test [5] it was 55.9 µM (active); in [6] it was 55.9 µM (active). Further, the Potency in [7] is 31.4 µM (active); in [9], 44.4 µM (active); in test [13], 7.04 µM (active); in [10], 11.3 µM (active). The Potency result in test [8] was “inactive”.
As to `ON=C1CCCC1`, the Potency entry in test [1], in test [2], in test [11], in test [4], in test [7] and in test [12] was “inactive” each time. The Potency entry in test [13] is “inactive”.
Consider `Cc1cc(=O)oc2cc(N(C)C)ccc12`, for which the Potency entry in test [1], in [2], in test [11], in test [7] and in [13] was “inactive” throughout. Moreover, the Potency in test [8] was 61.1 µM (active).
With `CC(C)(C)CC(C)(C)c1ccc(OCCOCC[N+](C)(C)Cc2ccccc2)cc1`, the Potency is 61.1 µM (active) in test [1]; 43.2 µM (active) and 29.8 µM (active) in [2]; 48.5 µM (active) and 13.3 µM (active) in [3]; 48.5 µM (active) in [9]; 13.7 µM (active) and 11.9 µM (active) in test [13]; 19.5 µM (active) and 9.52 µM (active) in test [10]. Besides, the Potency result in test [4], in [5] and in test [12] was “inactive” throughout.
As to `O=Cc1cc(O)ccc1Br`, the Potency entry in test [1], in test [2], in test [3], in test [5], in [6] and in [9] was “inactive” in each case. Also, the Potency in test [4] is 57.2 µM (active).
Consider `C/C(=C(/OCCOc1ccc(Cl)cc1)c1ccc(Cl)cc1Cl)n1ccnc1`, for which the Potency entry in test [1], in [2], in [3], in test [4], in test [5] and in test [6] was “inactive” throughout. Also, the Potency result in test [7], in [8], in test [9] and in [13] was “inactive” throughout.
On to `Nc1nc2ccccc2n1Cc1ccc(F)cc1`, for which the Potency entry in test [1], in [2], in test [11], in [4], in test [7] and in [9] was “inactive” throughout. Besides, the Potency entry in [14], in [12] and in test [13] was “inactive” throughout. In addition, the Potency in [8] was 15 µM (active).
